This is a sample that favours compounds with a hit; in the whole collection about 1.1% have one here.
MazEF act = activators of E. coli MazEF toxin-antitoxin RNase, primary screen, biochemical, fluorescence, uHTS; FAM/BHQ RNA-DNA oligo cleavage fluorescence, 5 h; activation, % at 20 µM; hit rate 0.32% among 350,000; in the data active = activation above about 50%
Target sequence (P0AE70 whole entry, looked up): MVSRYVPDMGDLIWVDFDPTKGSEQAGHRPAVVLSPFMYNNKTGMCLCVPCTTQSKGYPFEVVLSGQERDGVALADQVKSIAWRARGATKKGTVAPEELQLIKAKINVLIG
PfHsp40 yeast = rescue of yeast from PfHsp40 toxicity, primary screen, S. cerevisiae, ATP luminescence; growth rescue, % at 12.5 µM; hit rate 0.68% among 340,000; S. cerevisiae expressing PfHsp40, growth rescue; in the data active = growth rescue above about 28%, passing the limit was not always enough; inconclusive = no clear call, values can overlap the other calls;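 note: yeast W303a lacking pdr1 and pdr3 grown in galactose medium; growth measured after three days at 30 °C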
BioA inh = M. tuberculosis BioA enzyme inhibitors, primary screen, biochemical, plate reader, single point, HTS. 7,8-diaminopelargonic acid synthase BioA (Mycobacterium tuberculosis). purified M. tuberculosis BioA enzyme. inhibition, % at 9.99 µM. hit rate 0.096% among 360,000. AID 602481, 2012; in the data active = inhibition above about 40%; inconclusive = no clear call, values can overlap the other calls
Yp Topo-I inh = Yersinia pestis topoisomerase I inhibitors, primary screen, biochemical, cleavage product accumulation, plate reader, single point; DNA topoisomerase I (Yersinia pestis CO92); Y. pestis Topo-I cleavage product accumulation; hit rate 0.064% among 360,000; activity, % at 10 µM; in the data active = activity above about 50%, passing the limit was not always enough; inconclusive = no clear call, values can overlap the other calls
BJeLR lethal = MLPCN primary cell-based screen for lethality selective to Ras in HRASV12 cells; BJeLR (HRASV12) viability, CellTiter-Glo ATP luminescence, 48 h; inhibition, % (no concentration beside the values); hit rate 0.17% among 300,000; in the data active = inhibition above about 50%; inconclusive = no clear call, values can overlap the other calls
3CLpro inhibitor = SARS-CoV 3CLpro protease inhibitors, primary screen, biochemical, quenched FRET | Replicase polyprotein 1ab (Severe acute respiratory syndrome coronavirus), P0C6X7 | recombinant SARS-CoV 3CLpro, quenched FRET peptide cleavage | inhibition, % at 6 µM | hit rate 0.14% among 290,000 | AID 1706, 2009; in the data active = inhibition above about 12%
An asterisk follows results filed as active; ? = inconclusive; . = no result given.

SMILES	MazEF act	PfHsp40 yeast	BioA inh	Yp Topo-I inh	BJeLR lethal	3CLpro inhibitor
COc1ccc(CN(C)C[C@H]2Oc3ccc(NC(=O)Nc4ccc(F)cc4)cc3C(=O)N([C@@H](C)CO)C[C@@H]2C)cc1	.	.	-4	.	.	.
Cc1ccccc1-c1cnc2c(c1)C(=O)N([C@H](C)CO)C[C@@H](C)[C@H](CN(C)C(=O)CN(C)C)O2	.	.	0	.	.	.
Cc1ccc(C)c(/C=C/C(=O)c2ccccc(=O)c2O)c1	-11	224*	0	1	37	3
CCCCn1c(C)cc(C)c(S(=O)(=O)c2ccccc2C)c1=O	-7	2	0	59*	-11	1
CN(C(=O)CSc1nc2ccccc2c(=O)n1-c1ccccc1F)C1CCS(=O)(=O)C1 (stereo not drawn)	3	2	21	3	.	.
Cc1ccc(-c2cc(-c3ccc(C)cc3)[n+](-c3ccccc3)c(-c3ccc(C)cc3)c2)cc1	26	229*	31	35	68*	.
CCCCn1nnnc1SCC(=O)c1ccc(C)c(C)c1	1	1	0	52*	9	3
COc1cc(OC)cc(C(=O)Nc2ccc(Cn3ccnc3)cc2)c1	4	-1	-1	7	1	0
COc1ccc(C(=O)/C=C/C(=O)N(CC(=O)NC2CCCCC2)Cc2ccccc2OC)c(O)c1	7	1	.	6	51*	4
COc1ccc(NC(=O)Nc2ccc3c(c2)C(=O)N([C@H](C)CO)C[C@H](C)[C@@H](CN(C)C)OCCCC[C@@H](C)O3)cc1	.	.	-5	.	.	.
Clc1cccc(CSc2ncn(-c3ccccc3)n2)c1	-6	31*	0	3	7	-2
O=C(/C=C\c1ccco1)Nc1cc([N+](=O)[O-])ccc1F	6	0	.	1	62*	-1
Cc1c(N=Cc2cc(Br)cc(Br)c2O)cccc1C(=O)O	11	59*	.	7	9	4
O=C(/C=C/c1c(F)cccc1Cl)c1ccc(O)cc1	-2	37*	.	-2	2	0
O=C(C[C@H]1CC[C@H]2[C@@H](COC[C@H](O)CN2C(=O)c2ccccc2F)O1)N1CCCCC1	.	.	-2	.	.	.
CCCCCCCCNS(=O)(=O)CCNCc1ccccc1OC	1	-1	0	53*	.	.
O=C(NCC[C@@H]1CC[C@@H](NC(=O)C2CCCCC2)[C@H](CO)O1)c1cnccn1	.	.	-1	.	.	.
C[C@@H]1CN([C@H](C)CO)C(=O)Cc2cc(NS(C)(=O)=O)ccc2O[C@H]1CN(C)C(=O)Nc1ccc(F)cc1	.	.	-1	.	.	.
CCS(=O)(=O)N1N=C(c2cccc(NS(C)(=O)=O)c2)CC1c1ccc(C)cc1 (stereo not drawn)	67*	0	.	4	-6	-2
CCCCCCCC[n+]1cccc2c3ccccc3ccc21	26	-1	.	25	34	-1
Cc1ccc(-c2cc(-c3ccccc3Cl)[nH]n2)c(O)c1	9	136*	-2	-14	-2	7
Cc1noc(C)c1S(=O)(=O)Nc1ccc2c(c1)CC(=O)N([C@H](C)CO)C[C@H](C)[C@@H](CN(C)S(=O)(=O)c1ccc(F)cc1)O2	.	.	-4	.	.	.
Cc1cc(C)n(-c2nc3ccccc3nc2NCCc2ccccc2)n1	-16	-2	0	4	0	-2
CC/C(=N\NC(=O)c1ccccc1O)c1c(O)n(C2CCCCC2)c(=O)[nH]c1=O	2	0	4	4	9	7
Cc1ccc(S(=O)(=O)N(C)C[C@H]2OCCCC[C@H](C)Oc3ccc(NC(=O)CCCN(C)C)cc3C(=O)N([C@H](C)CO)C[C@@H]2C)cc1	.	.	0	.	.	.
Cc1ccc2c(Cl)c(C)c(N3CCCCC3)nc2n1	0	0	.	50*	-3	3
N/C(Cc1ccc(Cl)cc1Cl)=N\OC(=O)c1ccc(Br)o1	-5	572*	1	14	-7	-1

Assay outcomes as filed in PubChem.
